Test results as given in the supplement of paper PMC6555819.

What was measured:
Experiment in all cases: PBM binding z-score (relative to random genomic background probes); higher = stronger binding; sequences stand for … in GC…GCGATTGACAGCGTAGAATGAAGG
[1] = test system: RARb homodimer (NR concentration 270 nM)
In short: (§1)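 Probes were double-stranded and carried 34-nt variable regions with direct-repeat seeds, single-nucleotide variants, half-site ablations and random human genomic background sequences, printed on custom Agilent 4×180K protein-binding microarrays. Arrays were incubated 1 h with ligand-free nuclear receptor dimers in PBS pH 7.4, 2% milk, 0.02% Triton X-100, 1 mM DTT, 0.2 mg/mL BSA and 0.4 mg/ml salmon testes DNA. Antibodies against each partner (one per run) detected binding, and scanned fluorescence was regression-normalized. Binding z-scores use the random background probes as reference.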

[2] = test system: RARg:RXRa (NR concentration 270 nM, RXRa partner concentration 90 nM)
In short: as §1

[3] = test system: RARg homodimer (NR concentration 270 nM)
In short: as §1

[4] = test system: RXRa DBDmut IVT, anti-RXR (DBD mutation: RXRa K156A/R161A, NR concentration 90 nM)
In short: as §1

[5] = test system: RXRa homodimer (NR concentration 180 nM)
In short: as §1

[6] = test system: THRa:RXRa (NR concentration 90 nM, RXRa partner concentration 90 nM)
In short: as §1

[7] = test system: THRa homodimer (NR concentration 90 nM)
In short: as §1

[8] = test system: VDR homodimer (NR concentration 270 nM)
In short: as §1

Sequence | PBM binding z-score [1] | PBM binding z-score [2] | PBM binding z-score [3] | PBM binding z-score [4] | PBM binding z-score [5] | PBM binding z-score [6] | PBM binding z-score [7] | PBM binding z-score [8]
AACTCTAGGTAAGACTCAGTTCAGTGAAGAACGC | 0.462 | -0.177 | 0.0668 | 0.487 | -0.128 | 0.636 | 0.228 | 1.15
ATATGTAGGTTATCGGGTCATTTAGTTTGCGCAT | 3.08 | 3.19 | 2.33 | 1.69 | 3.5 | 3.3 | 2.86 | 2.85
CAAACTAGGTCACGAAAAGTCAAAGTCGAATGAC | 3.38 | 4.82 | 5.38 | 1.53 | 3.85 | 3.35 | 1.25 | 0.644
ATCGGAAGGTCGAAGGTGAGTATACCCACCCGAA | 1.44 | 2.82 | 2.27 | 0.152 | 3.19 | 1.4 | -0.0912 | 0.449
CCTCGGACGACAGAAGGTCAGAGCTGTCCGCTTT | 3.09 | 2.54 | 2.68 | 0.306 | 1.98 | 1.57 | -0.117 | 0.204
TCTTGTAGATCAACAGGAGGTTATGAAAGATCGA | 0.222 | 0.765 | 0.211 | 0.368 | 0.889 | 0.76 | -0.681 | -0.167
GGAACGAGGGCAAAGTTGATAGTATCTGTCGACG | 1.24 | 2.08 | 1.84 | 2.59 | 1.68 | 1.36 | 0.0529 | 1.64
